# Test results: ChEMBL document CHEMBL1157539, “Thousands of chemical starting points for antimalarial lead identification” (Nature, 2010)
# Legend:
# Assay type in all cases: functional
# [1] = tested on: Plasmodium falciparum; assay: GSK_TCMDC: Inhibition of Plasmodium falciparum 3D7 in whole red blood cells, using parasite LDH activity as an index of growth. Test compounds present at 2uM
# [2] = tested on: Plasmodium falciparum; assay: GSK_TCMDC: Inhibition of Plasmodium falciparum Dd2 in whole red blood cells, using parasite LDH activity as an index of growth. Test compounds present at 2uM
# [3] = tested on: HepG2; assay: GSK_TCMDC: Percent inhibition of human HepG2 cell line. Test compounds present at 10uM.
Compound,Inhibition [1] [%],Inhibition [2] [%],Inhibition [3] [%]
Cc1cc(N[C@@H](CC(C)C)C(=O)NCCc2ccccc2)nc(NCc2ccccc2C)n1.O=C(O)C(F)(F)F,93,74,17
Nc1nc(N)c2cc(CNc3ccc(Cl)c(Cl)c3)ccc2n1,93,55,62
N#Cc1ccc(-c2ccc(C(=O)NCCCCN3CCC(c4cn(CCCO)c5ccccc45)CC3)cc2)cc1,98,56,31
COc1cc2nc(NCCc3ccccc3)nc(NC(C)c3ccccc3)c2cc1OC (stereo not given),99,100,9
COc1ccc(CNC2CCN(C)CC2)cc1-c1cccc(S(=O)(=O)NCc2ccccc2)c1.O=C(O)C(F)(F)F,100,7,43
CCc1cccc(C)c1-n1nc(-c2cc(C(C)(C)C)oc2C)cc1N,95,95,4
Cl.O=S(=O)(Nc1ccc2nccc(N3CCNCC3)c2c1)c1ccc2c(Cl)cccc2c1,100,2,11
CC1(CCCCN2CCC(Cc3ccccc3)CC2)C(=O)Nc2ccccc21.Cl (stereo not given),100,28,66
COc1ccc2nccc([C@@H](O)CN3CCC(NCc4cc5ccccc5[nH]4)CC3)c2c1.CS(=O)(=O)O,92,41,75
CC(C)N1CCN(C(=O)c2ccc(CNCCCN3CCN(c4ccccc4C(F)(F)F)CC3)s2)CC1.Cl,98,42,32
CC(=O)Oc1c(C2C=CCCC2)c(OC(C)=O)c2ccccc2c1OC(C)=O (stereo not given),95,79,10
CN(CCCN)CCCNc1ccnc2cc(Cl)ccc12,100,0,1
O=C(Cn1c(CCc2cccc(F)c2F)nc(=O)c2ccccc21)N(Cc1ccc(-c2ccc(C(F)(F)F)cc2)cc1)C1CCN(C2CCSCC2)CC1.O=C(O)C(O)C(O)C(=O)O,99,93,97
O=c1cc(NCCCNC2CCOc3c(Cl)cccc32)[nH]c2ccccc12 (stereo not given),96,27,0
NC(=O)c1cccc(C(=O)Nc2ccc(-c3cccc(-c4nc5cc(F)ccc5[nH]4)c3)cc2)c1,94,5,45
Cc1cc2nc(-c3ccc(SCC(=O)Nc4ccc5c(c4)OCCO5)nc3)[nH]c2cc1C,85,6,17
COc1cccc(C(=O)NCc2cccs2)c1Oc1ccccc1,98,4,0
O=C(/C=C/c1ccc(Cl)c(Cl)c1)NCCCCCN1CCC(NC(=O)Nc2cccc(C(F)(F)F)c2)CC1,100,11,61
O=C(Nc1cccc(-c2csc(-c3nc4ccccc4[nH]3)c2)c1)c1ccncc1,100,61,64
CC(C)(CNC(=O)C1CCN(CCOc2ccc(Cl)cc2)CC1)c1nc(-c2ccc(Cl)c(O)c2)c(-c2ccncc2)[nH]1.Cl,100,5,40

Compound,Inhibition [1] [%],Inhibition [2] [%],Inhibition [3] [%]
Cc1cnc(NCC2CCCCC2)nc1N[C@@H](CC(C)C)C(=O)Nc1ccccc1.O=C(O)C(F)(F)F,96,55,12
COc1ccc2ccccc2c1CNCC1CCN(CC2CCCCC2)CC1.O=C(O)C(F)(F)F,98,27,23
O=C(Nc1cccc(-c2nn3ccccc3c2-c2ccnc(Nc3ccccc3)n2)c1)c1cc(F)ccc1F,98,75,8
O=C(NC(NC(=S)Nc1ccc([N+](=O)[O-])cc1)C(Cl)(Cl)Cl)c1cccc(Cl)c1 (stereo not given),97,100,24
O=S(=O)(c1cc(Cl)sc1Cl)N(CCC(O)(C(F)(F)F)C(F)(F)F)Cc1cccc(O)c1,98,97,0
Cc1noc(C)c1-c1ccc(C(=C2CCCCCCC2)c2ccc(O)cc2)cc1,83,48,0
COc1nc(NCC(C)C)nc(Oc2ccc(=O)n(Cc3ccccc3)n2)n1,97,93,1
Cc1ccc(Oc2ccc(NC(=O)CNc3ccccc3N3CCCC3=O)cc2)cc1,98,97,14
O=C(Nc1nc2cc(S(=O)(=O)NCc3ccc(Cl)c(Cl)c3)ccc2n1CCCn1ccnc1)c1ccc(Cl)cc1.O=C(O)C(F)(F)F,100,44,0
O=C(CNC(=O)c1ccc(O)cc1)Nc1ccc(-c2cccc(-c3nc4cc(C(F)(F)F)ccc4[nH]3)c2)cc1,92,47,26
CC(C)CSc1cc(C(=O)Nc2cc(Cl)ccc2O)ccn1,100,34,36
Cc1ccc(S(=O)(=O)O)cc1.N=C(N)NCCCC(=O)NCC(N)=O,100,0,20
Cc1cccc(C)c1CNc1ccnc2cc(Br)ccc12.Cl,95,99,24
COc1cc(NC(=O)c2cccs2)c(C(=O)NCc2ccc(C)cc2)cc1OC,93,88,3
CC(C)c1sc(N2CCN(C)CC2)nc1C(=O)Nc1cccc2c1CCCC2.O=C(O)C(F)(F)F,98,50,3
CCC(CC)n1c(C)cc2c3c(N)nc(N)nc3ccc21,95,95,61
O=C(O)C(F)(F)F.O=S(=O)(/C=C/c1ccccc1)N(Cc1ccc(-c2ccc(CNCCOc3ccccc3)cc2)cc1)CC1CCCCN1 (stereo not given),99,95,99
NCC1CCCN1Cc1ccc(-c2ccc(-c3nc4cc(C(F)(F)F)ccc4[nH]3)cc2)cc1.O=C(O)C(F)(F)F (stereo not given),100,98,35
Cc1ccc2[nH]c(-c3ccc(C=CC(=O)NC4CCN(Cc5ccccc5)CC4)cc3)nc2c1,100,92,9
CN1CCN(c2ccc(-c3cccc(NC(=O)c4ccc5ccccc5c4)c3)nn2)CC1,94,26,17

Compound,Inhibition [1] [%],Inhibition [2] [%],Inhibition [3] [%]
COc1cc(OC)cc(-c2nnc(Sc3ccc(C#N)c([N+](=O)[O-])c3)n2C)c1,95,77,1
O=C(/C=C/c1ccc(Cl)c(Cl)c1)NCCCCCCN1CCCN(C(=O)Nc2ccc(F)c(F)c2)CC1,89,2,72
O=C(Nc1ccc2oc(-c3ccc(Br)cc3)nc2c1)c1ccc([N+](=O)[O-])o1,92,21,9
CN(C)CCN(C)Cc1ccc(-c2ccc(NC(=O)c3cccc(Cl)c3)cc2)cc1.O=C(O)C(F)(F)F,94,54,50
Cc1ccccc1C1CCN(C2CCC(NC(=O)/C=C/c3ccccc3C(F)(F)F)CC2)CC1 (stereo not given),83,6,63
Cc1cccc(NC(=O)c2ccc(C(=O)NC3CCN(CC4CCCCC4)CC3)cc2)c1.O=C(O)C(F)(F)F,95,18,14
COc1ccc2nccc([C@@H](O)CN3CCC(NCc4cc5ccc(Cl)cc5[nH]4)CC3)c2c1.O=C(O)C(=O)O,99,61,30
CN1CCC(N2CCN(Cc3ccc(-c4cccc(-c5nc6ccccc6[nH]5)c4)cc3)CC2)CC1.O=C(O)C(F)(F)F,99,100,48
CC(C)CCn1c(Sc2ccc(C#N)c([N+](=O)[O-])c2)nnc1-c1ccc(Cl)cc1,90,39,25
COc1ccc2nccc([C@@H](O)CN3CCC(NCc4nc5cc(F)cc(F)c5[nH]4)CC3)c2c1.O=C(O)C(=O)O,99,64,19
O=C(O)C(F)(F)F.S=C(Nc1cccc(Cl)c1)NC1CCN(c2ccnc3cc(Cl)ccc23)C1 (stereo not given),100,89,16
CCOc1c(Br)cc(Cl)cc1CNCCCNc1nc2ccccc2[nH]1.Cl,98,3,27
COc1cc2c(cc1C(F)(F)F)N(C(=O)Nc1cc(OC(F)(F)F)cc(-c3cccnc3)c1)CC2,100,49,55
Cc1cccc2nc(-c3cccc(-c4cccc(NC(=O)NCc5cccc(F)c5)c4)c3)[nH]c12,98,32,11
COc1cccc2c(NN=Cc3ccccc3Cl)cc(C)nc12,100,100,22
COc1ccc(-c2cc(Nc3nc(-c4cccc(Cl)c4)nc4ccccc34)ccn2)cc1,100,17,3
C[C@@H]1CC[C@H](NC(=O)[C@H](CC2CCCC2)NC(=O)N2CCNCC2)C(=O)CN1S(=O)(=O)c1ccccn1.O=C(O)C(F)(F)F,84,19,5
O=C(O)C(F)(F)F.Oc1ccc(CN2CCC(NCc3cccc4ccccc34)CC2)cc1,97,8,8
COc1ccc2[nH]c(C)cc(=NN=Cc3ccccc3)c2c1,80,6,4
Clc1cc(Nc2ccnc3ccc(Br)cc23)ccc1Oc1ccc(Cl)c2ccccc12,99,86,6
